Screening results deposited in PubChem BioAssay by National Center for Advancing Translational Sciences (NCATS).
Only some compounds are listed: those with a hit (about 19% of all), similar ones and a draw of the others.
Pf growth 96h: P. falciparum growth inhibition at 96 hours; Potency, µM (series often up to 28.7 µM), inactives show top-dose activity change, negative = inhibition, usual class: inhibitors; hit rate 6.9% among 320,000; AID 504834; P. falciparum luciferase reporter growth, 96 h; further: potency means the concentration at half of the fitted maximal effect; on the % scale 0 is the no-effect control and ±100 the full control effect
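Readout is luminescence from an integrated firefly luciferase in P. falciparum. Red cells, 2% hematocrit and 0.05% parasitemia final, were cultured with compound through two parasite generations (96 hours) at 37 C, 5% CO2.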
Pf growth 48h: P. falciparum growth inhibition at 48 hours (one generation); Potency, µM (highest dose often 28.7 µM), inactives show at the highest dose activity change, negative = inhibition, usual class: inhibitors; P. falciparum luciferase growth in erythrocytes, 48 h; AID 504832; hit rate 5.9% among 310,000; further: potency means the concentration at half of the fitted maximal effect; on the % scale 0 is the no-effect control and ±100 the full control effect
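Luminescence readout; reporter = integrated firefly luciferase in P. falciparum. RBC culture at 2% hematocrit, 0.1% parasitemia final, 37 C/5% CO2; decreased signal taken as growth inhibition.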
SARS PLpro yeast: SARS-CoV PLP inhibition in yeast; S. cerevisiae expressing SARS-CoV PLpro, growth rescue; Potency, µM (series often up to 32.9 µM), without a hit: at the highest dose activity, positive = growth rescue, actives largely listed as activators; hit rate 0.19% among 330,000; AID 485353; calls by dose curve; further: potency means the concentration at half of the fitted maximal effect; 0% is about no effect; nearly all actives have a fitted effect of over 55% in size
CHX counter: counter-screen for Shiga toxin inhibitors: cycloheximide protein synthesis inhibition; max response, %; hit rate 12% among 300,000; cell reporter, cycloheximide protein synthesis inhibition counterscreen; in the data active means max response mostly above about 13%, no sharp cut-off; inactive means mostly below about 14%; further: read at 38.3 µM for the half of the compounds with a filed dose; 0% is about no effect
Shiga toxin inh: inhibitors of Shiga toxin in Vero cells | inhibition, % at 38.7 µM | Vero cells, Shiga toxin protein synthesis inhibition reporter | AID 2315 | hit rate 9.2% among 290,000; in the data active means inhibition mostly above about 28%, no sharp cut-off; inactive means mostly below about 43%; further: 0% is about no effect
AMA1 RON2 block: inhibitors of Plasmodium falciparum AMA1-RON2 interaction; AlphaScreen AMA1-biotinylated RON2 peptide binding; Potency, µM (highest dose often 58.2 µM), inactives show at the highest dose activity change, negative = inhibition, hits mostly inhibitors; hit rate 0.2% among 360,000;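 further: potency means the concentration at half of the fitted maximal effect; 0% = vehicle wells and -100% = peptide control; nearly all actives have a fitted effect of over 45% in size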
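AMA1 (3D7) with his tag at 25 nM final met compounds first, then biotinylated RON2 peptide at 25 nM; detection used donor plus acceptor beads, 10 µg/mL apiece, read by AlphaScreen after 30 min at room temperature.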
Numbers without * were called inactive; i = inactive; u = inconclusive; x = not tested or not shown; + = active, no number; [ ] = another dose, or the depositor's remark. Unless noted, the call rests on the fitted dose curve; in most records, active means well fitted curve in the direction sought with a large enough effect; inconclusive means small, poorly fitted or top-dose-only effect, or another doubt; inactive means no such curve, though single readings can be large; an effect the other way counts as inactive or inconclusive.

SMILES	Pf growth 96h	Pf growth 48h	SARS PLpro yeast	CHX counter	Shiga toxin inh	AMA1 RON2 block
O=C(OCn1nnc2ccccc2c1=O)C1CCN(S(=O)(=O)c2cccs2)CC1	18%	-7%	-19%	1	12	-3%
CS(=O)(=O)c1ccc(-c2csc(C(O)(c3ccccc3)C(F)(F)F)n2)cc1 (configuration not stated)	x	x	x	x	x	-3%
COc1cccc(/C=C2/C(=O)NN(c3ccc(C)c(C)c3)C2=O)c1	-4%	u	0%	8.5*	19	14%
C/C(=N\N=C1\NC(=O)CC(C(=O)O)S1)c1cccs1 (configuration not stated)	0%	17%	6%	-2	5	18%
CN(C(=O)CSc1nnc(NC2CCCCC2)s1)C1CCS(=O)(=O)C1 (configuration not stated)	0%	-11%	2%	-3	-3	1%
Cc1ccc(CNC(=O)Cc2noc3ccccc23)cc1	349%	348%	0%	33*	51*	-2%
Cc1ccc(-c2noc(CCC(=O)NC3CCCC3)n2)cc1	u	8%	-6%	-7	10	25%
Cc1cc(C)cc(NC(=O)c2ccc(CNc3c(N4CCCC4)c(=O)c3=O)cc2)c1	0.52µM*	u	3%	8	15	-8%
COc1ccccc1CCNC(C)CCc1ccc(O)cc1 (configuration not stated)	3%	-3%	0%	-2	-4	6%
CCC1=[N+](C)CCn2c(C)ccc21	15%	x	1%	-3	-5	-2%
O=C(NCc1ccc(N2CCCC2=O)cc1)c1cc(COc2c(F)cccc2F)on1	u	-15%	-1%	22	13	-1%
CCn1cc(C(=O)O)c(=O)c2cc(F)c(N3CCN(C(=S)NC(=O)c4cccc(F)c4)CC3)cc21	u	10µM*	2%	-1	-7	96%
CCOC(=O)c1c(C)[nH]c(C(=O)CN2C(=O)NC3(CCCC3)C2=O)c1C	55%	27%	0%	29*	52*	-6%
O=C(O)c1ccc(N/N=C/c2cc3ccccc3nc2Cl)cc1	207%	185%	-3%	38*	84*	-14%
Cn1c(CC(=O)Nc2ccccc2F)nnc1SCC(=O)N1CCOCC1	-9%	33%	u	30*	42	12%
COc1ccc(NC(=O)C2=CCN(S(=O)(=O)c3ccccc3)CC2)cc1OC	u	u	-2%	-3	2	-1%
COc1ccccc1-c1cn[nH]c1-c1ccc(OCc2ccc(F)cc2)cc1O	10µM*	13µM*	-18%	-4	-20	77%
Cc1ccc2nc(C3CCCCC3)c(Cc3ccccc3)n2c1	x	x	x	x	x	-7%
O=S(=O)(c1c(F)cccc1F)N1CCN(C(=S)NCc2ccc3c(c2)OCO3)CC1	2.1µM*	2.1µM*	-2%	-2	9	-3%
Cc1ccc(NC(=O)COc2cccc(Oc3ccccc3)c2)cc1S(=O)(=O)N1CCOCC1	u	10µM*	5%	x	x	-2%[11.6 µM]
O=C(NCC1CCCO1)c1sc(=S)n2c1[nH]c(=O)c1ccc(C(=O)N3CCCCC3)cc12 (configuration not stated)	u	10µM*	-6%	0	-21	7%
CCc1ccccc1-n1nnnc1SCC(=O)Nc1ccc(N2CCN(C)CC2)cc1	u	15µM*	-4%	3	9	-12%
CCNC(=S)N/N=C/c1cc(C)n(-c2ccc(Cl)cc2)c1C	u	16%	-4%	21*	66	12%
c1ccc(Cn2c(CSc3nnnn3-c3ccccc3)nc3ccccc32)cc1	15µM*	u	-1%	-3	-14	-2%
CC(=O)Nc1ccc(S(=O)(=O)NCC2CCC(C(=O)N3CC(C)CC(C)C3)CC2)cc1 (configuration not stated)	-24%	u	1%	-2	-12	25%
SMILES	Pf growth 96h	Pf growth 48h	SARS PLpro yeast	CHX counter	Shiga toxin inh	AMA1 RON2 block
Cc1ccc(SCc2cc(=O)c3c(=O)n(-c4ccccc4)[nH]c3[nH]2)cc1	9.3µM*	3%[5.75 µM]	0%	3	-5	u
Cc1cccc(NC(=O)[C@H](Cc2c[nH]c3ccccc23)NC(=O)[C@@H]2Cc3ccccc3CN2)c1	12µM*	8.3µM*	-9%	14*	16	43%
Cc1ccc(S(=O)(=O)N2CCOCC2)cc1NC(=O)COC(=O)C1=COCCO1	-15%	u	0%	x	x	2%
CC(/C=C/c1ccc(N(C)C)cc1)=N/N=C1/NC(=O)CC(C(=O)Nc2ccc(Cl)cc2)S1 (configuration not stated)	-3%	55%	-33%	48*	60*	13%
O=C(COc1ccc(F)cc1Br)N1CCc2ccccc21	2%	23%	-4%	42*	47*	-6%
Cc1cccc(N2CCN(CC(O)COc3ccc4ccccc4c3)CC2)c1 (configuration not stated)	x	x	x	x	x	-5%
CCOC(=O)C1CCCN(C(=O)c2cc(S(=O)(=O)N3CCCCC3)c[nH]2)C1 (configuration not stated)	59%	14%	5%	-1	-5	7%
CCC(c1nnnn1CCOC)N1CCN(c2cccc(C(F)(F)F)c2)CC1 (configuration not stated)	2.3µM*	u	0%	-3	-14	-7%
O=C(Nc1cccc2cccnc12)c1ccc2sc([C@@H]3O[C@H](CO)[C@H](O)[C@H](O)[C@H]3O)nc2c1	x	x	x	x	x	48%
O=C(NNc1nc(-c2ccccc2)cs1)c1ccco1	1.5µM*	12µM*	-12%	12*	23	0%
COc1ccc(OCc2cc(C(=O)NC(C)Cc3cccnc3)no2)c(Cl)c1 (configuration not stated)	-22%	-6%	0%	27*	38	6%
COc1ccc(CCNC(=O)CS(=O)Cc2nc(-c3cccs3)oc2C)cc1OC (configuration not stated)	8.3µM*	u	-1%	2	-17	3%
COc1cccc(CN(C)C(=O)C2CCN(S(=O)(=O)c3ccc(C)cc3)CC2)c1OC	12µM*	13µM*	1%	x	x	-2%
FC(F)(F)c1cccc(Cn2nnnc2-c2ccc(Cl)cc2)c1	8.3µM*	u	-21%	-2	8	9%
O=C(O)c1ccc(-c2nc(-c3cccc(C(F)(F)F)c3)cs2)cc1	55%	30%	0%	7	79	-7%
CCOc1ccccc1N(CC(=O)Nc1ccccc1)S(=O)(=O)c1ccccc1	12µM*	u	8%	-2	-1	0%
Cc1ccc(-n2nc3c(N4CCC(C(=O)NCCc5ccccc5C)CC4)nnc(C)c3c2C)cc1	31%	u	0%	12	9	4%
CCSC1=C(C#N)C2(CCCC2)C(C#N)=C(N)N1	-4%	9.3µM*	7%	10	13	-12%
CCOC(=O)N/N=C/c1ccccc1F	264%	104%	0%	33*	83*	6%
COc1ccc(N2CCN(C(=O)CSc3nnc4c(C)cc5cc(C)ccc5n34)CC2)cc1	53%	-9%	2%	-4	35	3%
CN(C(=O)COC(=O)c1cc2ccccc2cc1O)C1CCCCC1	-9%	-17%	5%	x	x	-4%
COc1ccc(OCc2cc(C(=O)NC(C)Cn3cncn3)no2)c(Cl)c1 (configuration not stated)	1%	15%	3%	40*	62*	-1%
CN(C(=O)COC(=O)c1cncc(Br)c1)C1CCCCC1	x	x	2%	x	x	1%
